Consider 18 molecules from PMC5540273 (PLoS ONE, 2017).

Experiment [1] deals with PIK3CB.
For experiment [2], the system named is T1, PIK4CB.
T1 construct: gene PI4KB

Experiment [3] has as its system PIK3CA.
Experiment [4] deals with PDGFRB.
Experiment [5] relates to PAK4.
Experiment [6] relates to PIM1.
Experiment [7] has as its system PIK3CD.
Experiment [8] relates to NLK.
For experiment [9], the system named is PIM2.
For experiment [10], the system named is PIK3CG.

Structures are written as SMILES. Where only a bound is given, the exact number is not on record here.
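Note: kd values determined as follow-up on hits from a single-replicate KINOMEscan panel screen.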

For orientation: Kd means the constant that tells how readily two partners part at equilibrium. Take `O=c1cc(N2CCOCC2)nc2n(Cc3cccc(C(F)(F)F)c3)ccn12` [GSK2297543]: the Kd in [1] worked out at 140 nM.
Molecule `COc1ccc(COc2cc(-n3cnc4ccccc43)sc2C(N)=O)cc1` [GSK1024304] returned a Kd in [1] greater than 10000 nM.
With `NS(=O)(=O)c1cccc(-c2ccc3ncc(N4CCOCC4)nc3c2)c1` [GSK1535721], binding in experiment [2] was characterised by a dissociation constant (Kd) of 860 nM. That is a sub-micromolar value.
With `N#Cc1c(N2CCOCC2)sc(-c2ccn[nH]2)c1-c1ccc(Cl)cc1`, the Kd was 32 nM in experiment [3] and 750 nM in experiment [1].
`COc1ccc(S(=O)(=O)NC2CCN(c3cc(C)nc(Nc4cccc(C#N)c4)n3)CC2)cc1.O=C(O)C(F)(F)F` [GSK1653539] had a dissociation constant Kd in experiment [1] greater than 10000 nM.
The molecule `Cc1nnc(-c2ccc3ncc(-c4ccc(S(C)=O)cc4)n3c2)o1` (stereo not shown) gave a dissociation constant (Kd) in experiment [4] of 490 nM.
Take `O=C1Cc2cc(Nc3nc(NCc4cccc(S(=O)(=O)C(F)(F)F)c4)ncc3C(F)(F)F)ccc2N1`: the dissociation constant Kd in [5] and in experiment [6] was greater than 10000 nM each time.
In experiment [1], `Cc1cccc(Cn2ccn3c(=O)cc(N4CCOCC4)nc23)c1` [GSK2297542] gave a Kd of 23 nM.
On to `Cc1ccc(NC(=O)c2ccnc(N3CCN(C)CC3)c2)cc1-c1ccc(C(=O)NCC2CC2)cc1` [GW775604], for which, in [4], the affinity, expressed as Kd, was 300 nM.
For `O=c1cc(N2CCOCC2)nc2n(Cc3cccc(F)c3)ccn12` [GSK2297430], binding in [1] was characterised by a dissociation constant (Kd) of 55 nM.
Same read-out and setting: the value for `[2H]C([2H])(c1cccc(C(F)(F)F)c1C)n1ccn2c(=O)nc(N3CCOCC3)cc12` [GSK2336394] was 51 nM.
Consider `Cc1cn2c(=O)cc(N3CCOCC3)nc2n1Cc1cccc(Cl)c1Cl` [GSK2334006], for which the Kd was 2.4 nM in experiment [1] and 120 nM in experiment [7].
`O=C(Nc1n[nH]c2cc(-c3cccc(F)c3)ccc12)C1CC1` [SB-735464] registered a Kd in [8] of 87 nM.
On to `Cc1nnc(-c2ccc3occ(-c4ccc(C(C)O)cc4)c3c2)o1` (stereo not shown), for which the dissociation constant (Kd) in [9] is 940 nM. In other words, the sub-micromolar range.
With `O=c1cc(N2CCOCC2)nc2n(Cc3cccc(Cl)c3Cl)c(C3CC3)nn12` [GSK2358994], the equilibrium dissociation constant (Kd) in [1] came to 0.94 nM; in experiment [7], 820 nM.
`NS(=O)(=O)c1cccc(-c2ccc3nccc(-c4cccc(S(N)(=O)=O)c4)c3c2)c1` [GW867253]: the values for the dissociation constant (Kd) in experiment [10] and in [2] were 81 nM and 32 nM, respectively.
In the case of `Cc1c(Cn2c(C)nn3c(=O)cc(N4CCOC(C)C4)nc23)cccc1C(F)(F)F` (stereo not shown) [GSK2344444], the Kd was 0.67 nM in experiment [1] and 80 nM in [7].
Turning to `O=c1cc(N2CCOCC2)nc2n(Cc3cccc4ccccc34)ccn12` [GSK2333389], the Kd in experiment [1] was found to be 2.9 nM; in [7], 150 nM.
